Assay results: PubChem BioAssay (NCI)
The panel holds about 83,000 compounds, 20% with a hit somewhere; the sample as a whole holds those more often.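 Cell lines were cultured in 96-well plates, exposed to a single compound concentration, and assessed for percent growth 48 hours later.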 Unmarked numbers belong to inactive results. Activity calls are given as the source filed them. The calls were made as follows: active = growth percent below 10; inactive = the rest.

Columns and labels:
Experiment in all cases: NCI-60 one-dose screen, 48 h (100 = growth as untreated, 0 = no growth, -100 = all killed)
Settings in all cases: 10 µM unless noted
SR leukemia = tested on: SR leukemia
RPMI-8226 leukemia = tested on: RPMI-8226 leukemia
OVCAR-8 ovarian = tested on: OVCAR-8 ovarian
OVCAR-5 ovarian = tested on: OVCAR-5 ovarian
OVCAR-4 ovarian = tested on: OVCAR-4 ovarian
SK-OV-3 ovarian = tested on: SK-OV-3 ovarian
IGROV1 ovarian = tested on: IGROV1 ovarian
OVCAR-3 ovarian = tested on: OVCAR-3 ovarian
HS 578T breast = tested on: HS 578T breast
NCI/ADR-RES ovarian = tested on: NCI/ADR-RES ovarian
T-47D breast = tested on: T-47D breast
BT-549 breast = tested on: BT-549 breast
MDA-MB-435 melanoma = tested on: MDA-MB-435 melanoma
SW-620 colon = tested on: SW-620 colon
MCF7 breast = tested on: MCF7 breast
HCT-116 colon = tested on: HCT-116 colon
HCC-2998 colon = tested on: HCC-2998 colon
KM12 colon = tested on: KM12 colon
MDA-MB-468 breast = tested on: MDA-MB-468 breast

Compound | growth (SR leukemia) | growth (RPMI-8226 leukemia) | growth (OVCAR-8 ovarian) | growth (OVCAR-5 ovarian) | growth (OVCAR-4 ovarian) | growth (SK-OV-3 ovarian) | growth (IGROV1 ovarian) | growth (OVCAR-3 ovarian) | growth (HS 578T breast) | growth (NCI/ADR-RES ovarian) [%] | growth (T-47D breast) | growth (BT-549 breast) | growth (MDA-MB-435 melanoma) | growth (SW-620 colon) | growth (MCF7 breast) | growth (HCT-116 colon) | growth (HCC-2998 colon) | growth (KM12 colon) | growth (MDA-MB-468 breast)
CC(C)C(C(=O)O)n1c(O)c(/C=C2/C=c3cc4c(cc3=NC2=O)OCO4)sc1=S (stereo unspecified) | 90.5% | 109% | 105% | 110% | 108% | 129% | 109% | 107% | 99.8% | 98.2 | 103% | 111% | 107% | 108% | 90.4% | 108% | 110% | 103% | 101%
Cc1cc(=O)oc2cc(OCCCCOc3ccc(/C=C/C(=O)Nc4ccccc4N)cc3)ccc12 | 56.4% | 18.7% | 85.2% | 84.8% | 73.1% | 92.1% | 81.7% | 64.9% | 118% | 74.3 | 31.4% | -23.9% (active) | 78.3% | 71.9% | 18.6% | 45.6% | 89% | 31.2% | 
COC(=O)C[C@](O)(CCCC(C)(C)O)C(=O)O[C@H]1C(OC)=C[C@@]23CCCN2CCc2cc4c(cc2[C@@H]13)OCO4 | -25% (active) | -18.1% (active) | -34.8% (active) | -14.5% (active) | -13.9% (active) | 2% (active) | -15.7% (active) | -28.5% (active) | -26% (active) | 96.3 | -7.62% (active) | -29.9% (active) | -26.8% (active) | -22.2% (active) | -17.7% (active) | -29.4% (active) | -61.3% (active) | -15.6% (active) | -36.6% (active)
COC(=O)/C=C/c1cccc2c1C(=O)NC(C)(c1cc3ccccc3oc1=O)N2 (stereo unspecified) | 58.7% | 82.6% | 66.9% | 77.6% | 70% | 41.7% | 32% | 74.1% | 72% | 80.1 | 51.4% | 58.2% | 78.2% | 72.2% | 82.2% | 44.6% | 74.4% | 68.8% | 
O=c1[nH]c2ccccc2cc1CSc1cccc(Nc2nccc(-c3ccc4ccccc4c3)n2)c1 | 89.5% | 49.4% | 74.9% | 114% | 69.4% | 115% | 102% | 117% | 105% | 51.4 | 60.9% | 85.4% | 87.9% | 105% | 85.1% | 79.7% | 97.3% | 95.9% | 
C#CCOc1cc(N(CC)CC)ccc1C(C(=O)NC(C)(C)C)N(C(=O)C1CCc2cc(F)ccc2O1)c1ccccc1Br (stereo unspecified) | 47.6% | 37.9% | 63.2% | 69% | 60.4% | 72.1% | 90.9% | 81.6% | 84.7% | 63.3 | 55.6% | 63.7% | 50.6% | 59.2% | 28.7% | 27.5% | 93.5% | 40.4% | 
Cn1cc(NC(=O)c2cc(NC(=O)c3ccc(/C=C/c4ccccc4)cc3)cn2C)cc1C(=O)NCCCN1CCOCC1 | -22.3% (active) | -47.7% (active) | 15.4% | 93.9% | 63% | 98.4% | 58.3% | 24.5% | 64.6% | 90.2 | 46.4% | 71.7% | -73.1% (active) | -34% (active) | -84.8% (active) | -90.1% (active) | -80.1% (active) | -45.8% (active) | 
CCOC(=O)C(N=Nc1ccc(S(=O)(=O)N=C(N)N)cc1)C(C)=O (stereo unspecified) | 99.4% | 98.5% | 104% | 104% | 105% | 138% | 110% | 113% | 111% | 113 | 105% | 113% | 105% | 102% | 97.9% | 109% | 120% | 103% | 92.9%
Cc1ccc(C(=O)CSc2nc3ccc(C)cc3c(=O)n2-c2ccc(F)cc2)cc1 | 99.7% | 98.5% | 31.3% | 84.8% | 28.6% | 54.9% | 80.5% | 89.5% | -8.71% (active) | 40.6 | 52.5% | 73.9% | 89.6% | 89% | 78.1% | 18.8% | 83.5% | 93.7% | 
C#CCOc1cc(N(CC)CC)ccc1C(C(=O)NC(C)(C)C)N(C(=O)C1CCc2cc(F)ccc2O1)c1ccc(F)c(Cl)c1 (stereo unspecified) | 35% | 38.3% | 69% | 82.7% | 57.8% | 73.1% | 70.5% | 57.7% | 75.2% | 72.9 | 42.3% | 61.9% | 65.7% | 74.3% | 30.5% | 38.2% | 92% | 57.5% | 37.6%
Cc1cccc(-c2nc(Nc3ccc(C)c(S(N)(=O)=O)c3)c3ccccc3n2)c1 | 9.02% (active) | 12.9% | 32.8% | 47.6% | 44.7% | 103% | 42.9% | 39.3% | 53.4% | 18.7 | 29.1% | 75.6% | 34.9% | 23.7% | 1.69% (active) | 25.3% | -63.7% (active) | -24.8% (active) | 
Nc1nnc(-c2c[nH]c3ncc(Br)cc23)c(-c2c[nH]c3ccc(F)cc23)n1 | 13.6% | 33.7% | 39% | 48.6% | 59.6% | 80.5% | 37.4% | 33.2% | 28% | 70.7 | 38.2% | 54.4% | 26% | 20.9% | 18.6% | 26% | 45.9% | 30.5% | 13.1%
CCCCc1c(Nn2cnnn2)no[n+]1[O-] | 36.9% | 45.8% | 42.1% | 83.2% | 55% | 88.8% | 35.8% | 51.4% | 58.6% | 58.2 | 51.5% | 49.4% | 46.5% | 57.6% | 24.5% | 38.2% | 78.8% | 61.7% | 49.3%
CN1CCN(/C(=N\c2sc(-c3ccccc3)nc2-c2ccccc2)c2ccccc2)CC1 | 21.1% | 34.6% | 97.6% | 70% | 89.4% | 105% | 82.5% | 111% | 88.7% | 90.4 | 76.2% | 77.5% | 79.7% | 79.5% | 75.1% | 54.4% | 77.5% | 24.5% | 71.6%
COc1c(F)ccc(C(=O)Nc2ccc3nc(NC(=O)C4CCCN(S(=O)(=O)c5ccc(Br)s5)C4)sc3c2)c1F (stereo unspecified) | 44.3% | 46.7% | 94.9% | 105% | 67.9% | 109% | 81.5% | 85.8% | 58.8% | 84.8 | 53.1% | 75.5% | 84.1% | 100% | 53.8% | 65.4% | 98.7% | 75% | 
CC1(C)CC[C@]2(C(=O)O)CC[C@]3(C)C(=CCC4[C@@]5(C)C[C@@H](O)[C@@H]6OC(c7cccc(Br)c7)OC[C@@]6(C)C5CC[C@]43C)C2C1 (stereo partly specified) | 30.6% | 18.9% | 40% | 67.5% | 52.4% | 101% | 66.7% | 34.9% | 65.3% | 40.6 | 39.4% | 44.4% | 61.2% | 25% | 18.6% | 10.8% | 34.8% | 20.8% | 23.6%
